Binding signal data for 40 sequences are collected here from publication PMC7862700, “An all-to-all approach to the identification of sequence-specific readers for epigenetic DNA modifications on cytosine”.

Sequence of CRX (O43186 whole entry): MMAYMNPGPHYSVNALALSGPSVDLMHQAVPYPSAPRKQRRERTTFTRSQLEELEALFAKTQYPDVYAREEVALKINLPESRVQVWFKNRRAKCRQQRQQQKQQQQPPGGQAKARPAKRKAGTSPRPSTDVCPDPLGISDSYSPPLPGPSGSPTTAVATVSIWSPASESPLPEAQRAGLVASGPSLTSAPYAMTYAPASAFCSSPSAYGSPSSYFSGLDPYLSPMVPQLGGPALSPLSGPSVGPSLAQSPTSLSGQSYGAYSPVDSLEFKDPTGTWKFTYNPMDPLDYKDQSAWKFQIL

The first assay concerns the target T1, ETV2 (Homo sapiens, UniProt O00321 1-342).
T1 sequence: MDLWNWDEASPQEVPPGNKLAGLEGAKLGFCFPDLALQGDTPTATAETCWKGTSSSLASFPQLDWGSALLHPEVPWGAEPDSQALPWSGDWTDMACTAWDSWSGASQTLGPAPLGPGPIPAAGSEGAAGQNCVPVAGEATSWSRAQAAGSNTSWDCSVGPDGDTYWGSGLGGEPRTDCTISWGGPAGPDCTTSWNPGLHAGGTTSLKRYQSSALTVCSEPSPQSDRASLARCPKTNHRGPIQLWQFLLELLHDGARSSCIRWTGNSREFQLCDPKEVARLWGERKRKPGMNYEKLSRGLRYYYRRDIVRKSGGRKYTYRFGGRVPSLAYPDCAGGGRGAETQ
The assay can be described thus: DAPPL (digital affinity profiling via proximity ligation, sequencing); 10 mM Tris-HCl pH 7.5, 50 mM NaCl, 1 mM DTT, 4% glycerol, room temperature, 30 min; GST-TFs on glutathione beads, 16-mer random dsDNA library, 0.1% formaldehyde crosslink after washing; high values mean tight binding. The note with it: protein: recombinant; tags: N-terminal GST; dsDNA, one strand shown. The gist of the method: (§1)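 Binding signal is given per hexamer as its read frequency for a factor divided by its frequency in the tag-only sample. GST-fused human transcription factors were expressed in yeast, captured on glutathione beads, barcoded with DNA and pooled with that sample, then incubated with 200 nmole of a 16-mer random double-stranded DNA library in Tris/NaCl/DTT/glycerol buffer for 30 min at room temperature. The pools were then washed, crosslinked, proximity-ligated, amplified by PCR and sequenced on an Illumina NextSeq500.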
Regarding TTCCCG, the binding signal is 1.87 fold enrichment (6-mer frequency, TF over GST control).
The same measure, in the same setting: in the case of CTTCCT it was 3.38 fold enrichment (6-mer frequency, TF over GST control).
Turning to TTGAAA, the binding signal is 1.28 fold enrichment (6-mer frequency, TF over GST control).
On the same count and under the same terms, in the case of TACTCT it was 1.43 fold enrichment (6-mer frequency, TF over GST control).
Still for that read-out and setting: in the case of TCCTCA it was 1.66 fold enrichment (6-mer frequency, TF over GST control).
As for CCTCCC, the binding signal was 1.71 fold enrichment (6-mer frequency, TF over GST control).
For the sequence TGGTTT, the binding signal is 1.34 fold enrichment (6-mer frequency, TF over GST control).
The same measure, in the same setting: the figure for ATGAAC is 1.11 fold enrichment (6-mer frequency, TF over GST control).
On the same count and under the same terms, in the case of AACCTG it was 1.16 fold enrichment (6-mer frequency, TF over GST control); in that of ACAGCT, 1.16 fold enrichment (6-mer frequency, TF over GST control).
Regarding AAATCA, the binding signal was 1.39 fold enrichment (6-mer frequency, TF over GST control).
For TGGACT, the binding signal was 1.27 fold enrichment (6-mer frequency, TF over GST control).
On the same count and under the same terms, the figure for TGAACT is 1.2 fold enrichment (6-mer frequency, TF over GST control); for AATCCC it is 1.37 fold enrichment (6-mer frequency, TF over GST control); for TAAAGT it is 1.11 fold enrichment (6-mer frequency, TF over GST control).
Still for that read-out and setting: in the case of CCTGGA it was 1.51 fold enrichment (6-mer frequency, TF over GST control); in that of AAACCA, 1.14 fold enrichment (6-mer frequency, TF over GST control).
As to CTGTCT, the binding signal is 1.26 fold enrichment (6-mer frequency, TF over GST control).
Still for that read-out and setting: in the case of GCTCCA it was 1.29 fold enrichment (6-mer frequency, TF over GST control).
Same read-out and setting: the figure for CTTGGG is 1.15 fold enrichment (6-mer frequency, TF over GST control).
For the sequence CTCCTT, the binding signal is 1.7 fold enrichment (6-mer frequency, TF over GST control).
Still for that read-out and setting: the figure for CTGTAT is 1.25 fold enrichment (6-mer frequency, TF over GST control).
Turning to ATGCTC, the binding signal was 1.37 fold enrichment (6-mer frequency, TF over GST control).
As for CTATAT, the binding signal was 1.22 fold enrichment (6-mer frequency, TF over GST control).
The same measure, in the same setting: in the case of CTCCAA it was 1.36 fold enrichment (6-mer frequency, TF over GST control); in that of CTCAAT, 1.4 fold enrichment (6-mer frequency, TF over GST control); in that of CCTAAT, 1.44 fold enrichment (6-mer frequency, TF over GST control).
Still for that read-out and setting: the figure for CTGGCT is 1.5 fold enrichment (6-mer frequency, TF over GST control); for TATTTG it is 1.27 fold enrichment (6-mer frequency, TF over GST control); for CTTCGA it is 1.38 fold enrichment (6-mer frequency, TF over GST control).
The same measure, in the same setting: in the case of ACTATG it was 1.24 fold enrichment (6-mer frequency, TF over GST control); in that of TAAACT, 1.27 fold enrichment (6-mer frequency, TF over GST control).
Regarding ATTCAC, the binding signal is 1.21 fold enrichment (6-mer frequency, TF over GST control).
On the same count and under the same terms, in the case of CTACAC it was 1.19 fold enrichment (6-mer frequency, TF over GST control).
As for GTATTT, the binding signal was 1.69 fold enrichment (6-mer frequency, TF over GST control).
Same read-out and setting: in the case of AATTTC it was 1.88 fold enrichment (6-mer frequency, TF over GST control); in that of TTTCAC, 1.35 fold enrichment (6-mer frequency, TF over GST control); in that of CTCGTC, 1.25 fold enrichment (6-mer frequency, TF over GST control).
The same measure, in the same setting: in the case of CCTTCT it was 1.65 fold enrichment (6-mer frequency, TF over GST control); in that of TTACGG, 1.36 fold enrichment (6-mer frequency, TF over GST control).

The target of another assay is T2, ELF3 (Homo sapiens, UniProt P78545 1-371).
T2 sequence: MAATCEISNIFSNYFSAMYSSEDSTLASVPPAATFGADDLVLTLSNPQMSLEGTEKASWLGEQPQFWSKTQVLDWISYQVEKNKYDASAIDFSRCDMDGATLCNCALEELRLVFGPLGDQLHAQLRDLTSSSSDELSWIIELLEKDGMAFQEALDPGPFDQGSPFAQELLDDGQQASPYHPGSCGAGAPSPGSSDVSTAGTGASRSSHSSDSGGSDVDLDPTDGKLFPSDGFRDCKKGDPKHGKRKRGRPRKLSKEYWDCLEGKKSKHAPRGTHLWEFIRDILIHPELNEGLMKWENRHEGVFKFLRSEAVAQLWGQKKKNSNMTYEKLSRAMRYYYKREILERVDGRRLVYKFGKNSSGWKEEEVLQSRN
The assay is described as above. The note with it: protein: recombinant; tags: N-terminal GST; dsDNA, one strand shown. The gist of the method:
as §1
As for TTCCCG, the binding signal is 1.64 fold enrichment (6-mer frequency, TF over GST control).
Same read-out and setting: the figure for CTTCCT is 2.95 fold enrichment (6-mer frequency, TF over GST control); for TTGAAA it is 1.13 fold enrichment (6-mer frequency, TF over GST control).
Still for that read-out and setting: the figure for TACTCT is 1.49 fold enrichment (6-mer frequency, TF over GST control); for TCCTCA it is 1.44 fold enrichment (6-mer frequency, TF over GST control); for CCTCCC it is 1.36 fold enrichment (6-mer frequency, TF over GST control).
As for TGGTTT, the binding signal was 1.5 fold enrichment (6-mer frequency, TF over GST control).
Still for that read-out and setting: the figure for ATGAAC is 1.38 fold enrichment (6-mer frequency, TF over GST control).
Same read-out and setting: the figure for AACCTG is 1.12 fold enrichment (6-mer frequency, TF over GST control); for ACAGCT it is 1.36 fold enrichment (6-mer frequency, TF over GST control); for AAATCA it is 1.27 fold enrichment (6-mer frequency, TF over GST control).
Same read-out and setting: in the case of TGGACT it was 1.19 fold enrichment (6-mer frequency, TF over GST control); in that of TGAACT, 1.11 fold enrichment (6-mer frequency, TF over GST control).
Regarding AATCCC, the binding signal is 1.35 fold enrichment (6-mer frequency, TF over GST control).
Take TAAAGT: the binding signal is 1.13 fold enrichment (6-mer frequency, TF over GST control).
Still for that read-out and setting: in the case of CCTGGA it was 1.12 fold enrichment (6-mer frequency, TF over GST control).
Same read-out and setting: the figure for AAACCA is 1.17 fold enrichment (6-mer frequency, TF over GST control).
The same measure, in the same setting: the figure for CTGTCT is 1.47 fold enrichment (6-mer frequency, TF over GST control); for GCTCCA it is 1.21 fold enrichment (6-mer frequency, TF over GST control).
With CTTGGG, the binding signal is 1.23 fold enrichment (6-mer frequency, TF over GST control).
Same read-out and setting: the figure for CTCCTT is 1.96 fold enrichment (6-mer frequency, TF over GST control); for CTGTAT it is 1.13 fold enrichment (6-mer frequency, TF over GST control); for ATGCTC it is 1.47 fold enrichment (6-mer frequency, TF over GST control).
In the case of CTATAT, the binding signal is 1.33 fold enrichment (6-mer frequency, TF over GST control).
The same measure, in the same setting: the figure for CTCCAA is 1.32 fold enrichment (6-mer frequency, TF over GST control); for CTCAAT it is 1.22 fold enrichment (6-mer frequency, TF over GST control).
On to CCTAAT, for which the binding signal is 1.52 fold enrichment (6-mer frequency, TF over GST control).
Still for that read-out and setting: the figure for CTGGCT is 1.19 fold enrichment (6-mer frequency, TF over GST control); for TATTTG it is 1.45 fold enrichment (6-mer frequency, TF over GST control).
Same read-out and setting: in the case of CTTCGA it was 1.42 fold enrichment (6-mer frequency, TF over GST control).
Still for that read-out and setting: the figure for ACTATG is 1.09 fold enrichment (6-mer frequency, TF over GST control); for TAAACT it is 1.04 fold enrichment (6-mer frequency, TF over GST control); for ATTCAC it is 1.27 fold enrichment (6-mer frequency, TF over GST control).
As to CTACAC, the binding signal is 1.39 fold enrichment (6-mer frequency, TF over GST control).
Still for that read-out and setting: the figure for GTATTT is 1.39 fold enrichment (6-mer frequency, TF over GST control); for AATTTC it is 1.75 fold enrichment (6-mer frequency, TF over GST control); for TTTCAC it is 1.26 fold enrichment (6-mer frequency, TF over GST control).
Same read-out and setting: in the case of CTCGTC it was 1.47 fold enrichment (6-mer frequency, TF over GST control); in that of CCTTCT, 1.54 fold enrichment (6-mer frequency, TF over GST control).
The same measure, in the same setting: the figure for TTACGG is 1.35 fold enrichment (6-mer frequency, TF over GST control).

The target in the next assay is CRX (Homo sapiens, UniProt O43186 1-299). The description is as above. The note with it: protein: recombinant; tags: N-terminal GST; dsDNA, one strand shown. Put shortly:
as §1
For the sequence TTCCCG, the binding signal is 1.7 fold enrichment (6-mer frequency, TF over GST control).
Take CTTCCT: the binding signal was 1.19 fold enrichment (6-mer frequency, TF over GST control).
Consider TTGAAA, for which the binding signal was 1.24 fold enrichment (6-mer frequency, TF over GST control).
On to TACTCT, for which the binding signal is 1.6 fold enrichment (6-mer frequency, TF over GST control).
On the same count and under the same terms, in the case of TCCTCA it was 1.4 fold enrichment (6-mer frequency, TF over GST control).
Same read-out and setting: in the case of CCTCCC it was 1.21 fold enrichment (6-mer frequency, TF over GST control); in that of TGGTTT, 1.5 fold enrichment (6-mer frequency, TF over GST control).
The same measure, in the same setting: the figure for ATGAAC is 1.13 fold enrichment (6-mer frequency, TF over GST control); for AACCTG it is 1.1 fold enrichment (6-mer frequency, TF over GST control).
As to ACAGCT, the binding signal is 1.18 fold enrichment (6-mer frequency, TF over GST control).
Same read-out and setting: the figure for AAATCA is 1.33 fold enrichment (6-mer frequency, TF over GST control); for TGGACT it is 1.06 fold enrichment (6-mer frequency, TF over GST control).
The same measure, in the same setting: the figure for TGAACT is 1.12 fold enrichment (6-mer frequency, TF over GST control); for AATCCC it is 3.65 fold enrichment (6-mer frequency, TF over GST control); for TAAAGT it is 1.75 fold enrichment (6-mer frequency, TF over GST control).
With CCTGGA, the binding signal was 1.41 fold enrichment (6-mer frequency, TF over GST control).
The same measure, in the same setting: the figure for AAACCA is 1.14 fold enrichment (6-mer frequency, TF over GST control); for CTGTCT it is 1.09 fold enrichment (6-mer frequency, TF over GST control).
On the same count and under the same terms, in the case of GCTCCA it was 1.01 fold enrichment (6-mer frequency, TF over GST control); in that of CTTGGG, 1.13 fold enrichment (6-mer frequency, TF over GST control).
